Records with an inconclusive call do not appear. Calls of active or inactive are those of the source. Unless noted, the call rests on the fitted dose curve; in most records, active means well fitted curve in the direction sought with a large enough effect; inconclusive means small, poorly fitted or top-dose-only effect, or another doubt; inactive means no such curve, though single readings can be large; an effect the other way counts as inactive or inconclusive.
Assays:
[1] = AP1 Signaling Pathway (AID 357; active means well fitted curve in either direction with a large enough effect, not every such curve was filed as active;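 further: ME-180 reporter cells stimulated with EGF at its EC50 level; on the % scale 0 is the no-effect control and ±100 the full control effect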); details: ME-180 AP-1-bla reporter, EGF-induced, beta-lactamase ratio, 5 h; at 17.2 µM (top of the series) unless noted
In short: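 Read-out was the 460nm/530nm emission ratio (excitation 405nm) after CCF4 loading for 2.5 hours at room temperature. Cells carried an AP-1-driven beta-lactamase reporter, were stimulated with EC50 EGF plus compound for 5 hours, and AC50 values came from titrations.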

[2] = NFAT Signaling Pathway (AID 444; active means well fitted curve in either direction with a large enough effect, not every such curve was filed as active;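 further: carbachol stimulus at about its EC50 of 1 µM final; on the % scale 0 is the no-effect control and ±100 the full control effect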); details: Jurkat NFAT-bla M1, carbachol, beta-lactamase ratio, 5 h; at 17.2 µM (top of the series) unless noted
In short: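 Read-out: CCF4 FRET ratio (460 nm/530 nm) after 1 h RT dye loading, used for %activity and AC50 from titration series. Cells: Jurkat NFAT-β-lactamase/M1 line, treated with compound plus 1 uM carbachol for 5 h, 37 °C.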

[3] = Stat Signaling Pathway (AID 446; active means well fitted curve in either direction with a large enough effect, not every such curve was filed as active;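 further: ME-180 cervical cancer cells given 40 pM IL-6 alongside compound; SIE-controlled beta-lactamase reporter measured as 460/530 nm FRET emission ratio; on the % scale 0 is the no-effect control and ±100 the full control effect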)
In short: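 Reporter line: ME-180 cervical carcinoma, SIE-beta-lactamase. Treatment: compound with 40 pM IL-6, 5 hrs, 37 C, in low-serum OPTI-MEM with 10 mM HEPES pH 7.3. Detection: 460/530 nm fluorescence.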

[4] = molecular target: Glucocorticoid receptor (Homo sapiens) (UniProt P04150); test: GR-GFP Redistribution (AID 450;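 active means compounds whose dose series gives a full or clear partial fitted curve of increased nuclear translocation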; further: potency means the concentration at half of the fitted maximal effect); details: U2OS GR-GFP nuclear translocation, laser cytometry, 2 h
Sequence of Glucocorticoid receptor (Homo sapiens) (P04150 whole entry, looked up, the tested form may be a part): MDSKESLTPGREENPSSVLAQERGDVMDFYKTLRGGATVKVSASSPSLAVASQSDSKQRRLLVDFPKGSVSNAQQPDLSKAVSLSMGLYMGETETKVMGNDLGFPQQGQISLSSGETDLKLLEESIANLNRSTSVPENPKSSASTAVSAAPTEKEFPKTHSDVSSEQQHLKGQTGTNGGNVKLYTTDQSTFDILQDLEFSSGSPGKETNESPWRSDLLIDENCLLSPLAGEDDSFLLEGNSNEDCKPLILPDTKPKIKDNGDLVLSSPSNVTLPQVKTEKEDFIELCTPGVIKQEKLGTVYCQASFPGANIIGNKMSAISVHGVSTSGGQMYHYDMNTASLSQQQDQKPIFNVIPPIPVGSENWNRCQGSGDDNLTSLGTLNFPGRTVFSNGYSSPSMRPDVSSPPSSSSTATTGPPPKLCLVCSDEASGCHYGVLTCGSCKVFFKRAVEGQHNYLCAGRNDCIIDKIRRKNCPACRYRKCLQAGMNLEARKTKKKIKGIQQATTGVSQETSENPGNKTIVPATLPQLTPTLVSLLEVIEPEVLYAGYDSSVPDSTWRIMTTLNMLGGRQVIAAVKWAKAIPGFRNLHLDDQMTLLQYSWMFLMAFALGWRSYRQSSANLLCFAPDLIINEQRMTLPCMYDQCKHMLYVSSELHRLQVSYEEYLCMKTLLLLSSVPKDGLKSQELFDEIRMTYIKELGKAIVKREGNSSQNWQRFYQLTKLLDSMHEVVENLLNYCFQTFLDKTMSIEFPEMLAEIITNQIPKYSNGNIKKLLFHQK

[5] = molecular target: Glucocorticoid receptor (Homo sapiens) (UniProt P04150); test: GR-EFC Redistribution (AID 451; calls by dose curve; further: potency means the concentration at half of the fitted maximal effect); details: CHO-K1 GR-EFC translocation, beta-gal luminescence, 2 h
In short: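 Translocation of GR-ED fusion to nuclear EA restores b-gal, read by luminescence after 1 h room-temperature detection. Engineered CHO-K1 biosensor cells, 1,000/well, exposed 2 h at 37 C to titrations up to 46 uM final.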

[6] = molecular target: Mitogen-activated protein kinase 10 (Mus musculus) (UniProt Q61831); test: JNK3 AlphaScreen Assay (AID 530; active means well fitted curve in either direction with a large enough effect, not every such curve was filed as active;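 further: kinase came from lysate of stimulated human HepG2 cells; signal reports phosphorylation of biotinylated GST-cJun 1-79 at Ser73 with 10 µM ATP; on the % scale 0 is the no-effect control and ±100 the full control effect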)
In short: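 Room-temperature AlphaScreen kinase assay; pre-activated HepG2 lysate as JNK3 source, biotin-GST-cJun(1-79) substrate, 10 uM ATP, compound 15 min preincubation.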

[7] = molecular target: 3',5'-cyclic-AMP phosphodiesterase 4B (Homo sapiens) (UniProt Q07343); test: qHTS Assay for Inhibitors of PDE-IV (AID 607; active means well fitted activation curve with a large enough effect in the main read-out, with a control signal flat, not every such curve was filed as active; further: % of control where 0% means no effect)
Sequence of 3',5'-cyclic-AMP phosphodiesterase 4B (Homo sapiens) (Q07343 whole entry, looked up): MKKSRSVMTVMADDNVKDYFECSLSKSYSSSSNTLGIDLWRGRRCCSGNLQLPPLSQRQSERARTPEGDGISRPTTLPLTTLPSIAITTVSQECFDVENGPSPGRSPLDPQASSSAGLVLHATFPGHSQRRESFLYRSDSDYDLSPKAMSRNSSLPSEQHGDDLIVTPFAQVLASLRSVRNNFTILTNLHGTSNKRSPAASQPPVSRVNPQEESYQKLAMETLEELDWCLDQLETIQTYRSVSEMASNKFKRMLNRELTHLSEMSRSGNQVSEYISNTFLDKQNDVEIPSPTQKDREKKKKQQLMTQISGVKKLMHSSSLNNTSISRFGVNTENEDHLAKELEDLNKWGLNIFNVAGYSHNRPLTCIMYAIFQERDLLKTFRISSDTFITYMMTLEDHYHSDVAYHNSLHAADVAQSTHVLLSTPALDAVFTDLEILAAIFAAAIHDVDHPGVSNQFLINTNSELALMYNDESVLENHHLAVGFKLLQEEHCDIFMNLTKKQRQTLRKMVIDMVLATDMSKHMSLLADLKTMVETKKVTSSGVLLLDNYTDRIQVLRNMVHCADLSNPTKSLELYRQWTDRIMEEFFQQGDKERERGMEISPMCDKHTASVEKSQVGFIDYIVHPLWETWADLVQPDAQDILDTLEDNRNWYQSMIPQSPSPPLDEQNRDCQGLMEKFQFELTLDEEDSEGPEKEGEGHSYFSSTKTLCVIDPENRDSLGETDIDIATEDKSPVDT
In short: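 Cell-based read-out of cAMP via a modified cyclic nucleotide-gated channel and membrane potential dye (535/590 nm) in HEK293 cells expressing PDE4 endogenously. Compounds tested up to 22.9 uM final; 100 uM RO 20-1724 reference.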

[8] = molecular target: Cytochrome P450 3A4 (Homo sapiens) (UniProt P08684); test: qHTS Assay for Activators of Cytochrome P450 3A4 (AID 885); further: nearly all actives have a fitted effect of over 65% in size
Sequence of Cytochrome P450 3A4 (Homo sapiens) (P08684 whole entry, looked up): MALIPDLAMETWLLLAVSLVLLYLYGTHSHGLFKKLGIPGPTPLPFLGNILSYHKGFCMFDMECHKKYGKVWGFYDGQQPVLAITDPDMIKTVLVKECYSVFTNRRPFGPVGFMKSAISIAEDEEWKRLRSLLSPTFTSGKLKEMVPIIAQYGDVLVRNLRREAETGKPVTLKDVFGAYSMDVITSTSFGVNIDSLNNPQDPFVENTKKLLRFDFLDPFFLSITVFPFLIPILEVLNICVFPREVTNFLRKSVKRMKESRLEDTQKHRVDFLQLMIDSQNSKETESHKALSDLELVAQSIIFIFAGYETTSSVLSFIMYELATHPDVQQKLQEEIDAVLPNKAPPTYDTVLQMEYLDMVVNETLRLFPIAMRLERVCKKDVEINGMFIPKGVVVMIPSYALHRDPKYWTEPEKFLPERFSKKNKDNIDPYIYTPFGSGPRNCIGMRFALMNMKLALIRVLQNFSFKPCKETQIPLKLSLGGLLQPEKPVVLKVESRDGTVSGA
In short: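 Signal was normalized against complete inhibition by 57 uM ketoconazole. The reaction used 20nM CYP3A4 with 25uM Luciferin-PPXE, 10-min compound preincubation and a 60-min NADPH-supported step at RT.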

[9] = molecular target: ATP-dependent 6-phosphofructokinase (Trypanosoma brucei brucei) (UniProt O15648); test: qHTS Assay to Find Inhibitors of T. brucei phosphofructokinase: hit validation (AID 492961)
Sequence of ATP-dependent 6-phosphofructokinase (Trypanosoma brucei brucei) (O15648 whole entry, looked up): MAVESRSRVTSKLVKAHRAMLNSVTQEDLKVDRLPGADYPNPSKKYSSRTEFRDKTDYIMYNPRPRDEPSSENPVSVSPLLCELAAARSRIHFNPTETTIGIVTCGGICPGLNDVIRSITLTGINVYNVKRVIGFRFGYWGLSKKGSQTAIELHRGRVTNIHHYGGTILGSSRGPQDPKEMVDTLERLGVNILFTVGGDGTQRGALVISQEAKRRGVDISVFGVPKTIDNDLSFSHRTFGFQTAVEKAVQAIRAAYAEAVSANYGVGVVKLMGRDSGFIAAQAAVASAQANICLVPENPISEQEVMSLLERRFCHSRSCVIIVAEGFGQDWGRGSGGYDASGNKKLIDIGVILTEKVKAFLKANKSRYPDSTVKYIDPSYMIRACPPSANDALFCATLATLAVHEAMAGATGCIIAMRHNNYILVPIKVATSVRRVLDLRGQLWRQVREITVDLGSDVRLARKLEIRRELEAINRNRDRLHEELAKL
In short: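 ADP-Glo luminescence read-out of ADP formed by 1.25 nM PFK from 0.1 mM ATP and 0.5 mM F6P (TEA pH 8.0, 45 min, RT). Compounds titrated; activity normalized to no-enzyme and full-enzyme controls.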

[10] = molecular target: Ubiquitin carboxyl-terminal hydrolase 1 (Homo sapiens) (UniProt O94782); test: Inhibitors of USP1/UAF1: Pilot qHTS (AID 504865);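 further: rhodamine fluorescence freed from ubiquitin-rhodamine substrate followed over time; top concentration of the series differs between compounds; on the % scale 0 is the no-effect control and ±100 the full control effect; nearly all actives have a fitted effect of over 35% in size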
Sequence of Ubiquitin carboxyl-terminal hydrolase 1 (Homo sapiens) (O94782 whole entry, looked up): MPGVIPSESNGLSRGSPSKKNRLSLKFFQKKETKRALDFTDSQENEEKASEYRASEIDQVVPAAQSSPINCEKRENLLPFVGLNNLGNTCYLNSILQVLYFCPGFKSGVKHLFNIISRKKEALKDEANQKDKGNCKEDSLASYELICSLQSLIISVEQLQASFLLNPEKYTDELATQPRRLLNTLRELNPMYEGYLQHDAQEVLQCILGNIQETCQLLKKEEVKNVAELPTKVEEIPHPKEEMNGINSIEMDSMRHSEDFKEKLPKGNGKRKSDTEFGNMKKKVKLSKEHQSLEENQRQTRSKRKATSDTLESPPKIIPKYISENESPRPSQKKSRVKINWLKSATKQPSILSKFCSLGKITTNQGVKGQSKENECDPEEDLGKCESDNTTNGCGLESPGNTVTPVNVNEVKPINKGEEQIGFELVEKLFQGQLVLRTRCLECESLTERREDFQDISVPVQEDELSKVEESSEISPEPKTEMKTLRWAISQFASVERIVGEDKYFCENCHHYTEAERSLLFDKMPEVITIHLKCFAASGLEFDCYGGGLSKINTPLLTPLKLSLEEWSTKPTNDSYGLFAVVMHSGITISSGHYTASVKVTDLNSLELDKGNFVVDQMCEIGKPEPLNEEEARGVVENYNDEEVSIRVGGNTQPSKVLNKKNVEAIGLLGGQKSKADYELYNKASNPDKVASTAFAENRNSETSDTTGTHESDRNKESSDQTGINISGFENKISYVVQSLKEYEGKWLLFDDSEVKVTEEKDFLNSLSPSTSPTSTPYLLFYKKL
In short: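 In 50mM HEPES pH 7.8 containing 0.5mM EDTA, 1mM TCEP, 0.1 mg/ml BSA and 0.01% Tween-20, 1nM USP1/UAF1 is exposed to compound for 15 min, then Ub-Rho (150nM final) is added and fluorescence is read over time.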

[11] = molecular target: Luciferin 4-monooxygenase (Photinus pyralis) (UniProt P08659); test: Biochemical firefly luciferase enzyme assay for NPC (AID 624030);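 further: purified P. pyralis luciferase at 10 nM with luciferin and ATP substrate; 0% = DMSO and -100% = full luciferase inhibition by PTC124 control; nearly all actives have a fitted effect of over 70% in size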
Sequence of Luciferin 4-monooxygenase (Photinus pyralis) (P08659 whole entry, looked up): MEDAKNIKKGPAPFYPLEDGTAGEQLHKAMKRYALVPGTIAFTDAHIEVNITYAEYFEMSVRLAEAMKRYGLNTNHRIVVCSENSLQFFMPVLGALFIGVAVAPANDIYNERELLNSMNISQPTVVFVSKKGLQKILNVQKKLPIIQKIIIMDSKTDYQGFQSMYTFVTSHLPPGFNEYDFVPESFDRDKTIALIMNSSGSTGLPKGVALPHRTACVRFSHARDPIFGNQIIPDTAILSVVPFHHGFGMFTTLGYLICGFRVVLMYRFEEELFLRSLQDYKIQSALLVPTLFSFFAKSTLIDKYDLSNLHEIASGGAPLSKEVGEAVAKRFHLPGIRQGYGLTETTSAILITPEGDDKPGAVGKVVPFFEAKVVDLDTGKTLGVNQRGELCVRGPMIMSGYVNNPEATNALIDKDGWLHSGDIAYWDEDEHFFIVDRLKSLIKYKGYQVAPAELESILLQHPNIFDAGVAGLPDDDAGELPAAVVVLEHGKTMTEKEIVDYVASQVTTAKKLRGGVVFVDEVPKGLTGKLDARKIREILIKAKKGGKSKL
In short: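 Direct inhibition of firefly luciferase enzyme (10 nM final, 50 mM Tris Acetate) assessed by luminescence within 5 minutes. Percent activity scaled between DMSO and PTC124 positive control, with concentration-effect curves classified by fit quality and response.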

[12] = S16 Schwann cell viability assay (CellTiter-Glo assay) (AID 624031);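 further: cellular ATP luminescence as a viability measure; plate controls were DMSO-treated cells for no effect and cell-free wells for full effect; nearly all actives have a fitted effect of over 70% in size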
In short: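 Native S16 rat Schwann cells, 500-750 cells/well in DMEM with 10% FBS, dosed with compound after overnight culture and incubated 24h at 37 degree Celsius/5% CO2. Viability by CellTiter-Glo luminescence; % activity normalized to no-cell wells and DMSO-treated cells.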

[13] = S16 Schwann cell PMP22 intronic element firefly luciferase assay (AID 624032);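 further: plate controls were DMSO for no effect and PTC124 positive control mean for full effect; nearly all actives have a fitted effect of over 30% in size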
In short: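 Luciferase reporter of PMP22 intronic-element expression in stably transfected S16 rat Schwann cells, read by ONE-Glo luminescence after 24 h compound exposure at 37 C. Activity scaled between DMSO (0%) and positive-control PTC124; concentration-effect curves quality-classified.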

[14] = S16 Schwann cell PMP22 intronic element beta-lactamase assay (AID 624044; calls by dose curve;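 further: 0% = DMSO and -100% = potassium clavulanate positive control; nearly all actives have a fitted effect of over 15% in size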); details: S16 rat Schwann cells, PMP22 element beta-lactamase FRET, 24 h; ratio activity, negative = inhibition: at 38.3 µM (top of the series)
In short: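 Rat S16 Schwann cells with beta-Lac driven by a PMP22 intronic element, compound-treated 24 h at 37 °C. LiveBLAzer FRET B/G read: 460 nm normalized to potassium clavulanate vs DMSO; 535 nm FRET as viability; concentration-effect curves classified.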

[15] = qHTS profiling for inhibitors of Plasmodium falciparum proliferation (AID 504749);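 further: 0% = DMSO vehicle and full inhibition = artemisinin control; nearly all actives have a fitted effect of over 60% in size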; details: P. falciparum in erythrocytes, SYBR Green DNA, 72 h, at 12.8 µM (top of the series)
In short: (§1)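 Three-day growth assay of blood-stage parasites in erythrocytes (0.3% parasitemia, 2.5% hematocrit) at 37 C, 5% CO2, quantified by SYBR Green DNA staining after overnight detergent lysis.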

3D7 = test: as above; details: P. falciparum in erythrocytes, SYBR Green DNA, 72 h; series mostly up to 28.7 µM
In short: as §1

AA1029 = test: as above; details: P. falciparum in erythrocytes, SYBR Green DNA, 72 h; series mostly up to 28.7 µM
In short: as §1

AS120 = test: as above; details: P. falciparum in erythrocytes, SYBR Green DNA, 72 h; series mostly up to 28.7 µM
In short: as §1

ATS189 = test: as above; details: P. falciparum in erythrocytes, SYBR Green DNA, 72 h; series mostly up to 28.7 µM
In short: as §1

ATS95 = test: as above; details: P. falciparum in erythrocytes, SYBR Green DNA, 72 h; series mostly up to 28.7 µM
In short: as §1

C2A = test: as above; details: P. falciparum in erythrocytes, SYBR Green DNA, 72 h; series mostly up to 28.7 µM
In short: as §1

CP185 = test: as above; details: P. falciparum in erythrocytes, SYBR Green DNA, 72 h; series mostly up to 28.7 µM
In short: as §1

CP191 = test: as above; details: P. falciparum in erythrocytes, SYBR Green DNA, 72 h; series mostly up to 28.7 µM
In short: as §1

CP192 = test: as above; details: P. falciparum in erythrocytes, SYBR Green DNA, 72 h; series mostly up to 28.7 µM
In short: as §1

CP194 = test: as above; details: P. falciparum in erythrocytes, SYBR Green DNA, 72 h; series mostly up to 28.7 µM
In short: as §1

CP201 = test: as above; details: P. falciparum in erythrocytes, SYBR Green DNA, 72 h; series mostly up to 28.7 µM
In short: as §1

CP203 = test: as above; details: P. falciparum in erythrocytes, SYBR Green DNA, 72 h; series mostly up to 28.7 µM
In short: as §1

CP211 = test: as above; details: P. falciparum in erythrocytes, SYBR Green DNA, 72 h; series mostly up to 28.7 µM
In short: as §1

CP215 = test: as above; details: P. falciparum in erythrocytes, SYBR Green DNA, 72 h; series mostly up to 28.7 µM
In short: as §1

CP217 = test: as above; details: P. falciparum in erythrocytes, SYBR Green DNA, 72 h; series mostly up to 28.7 µM
In short: as §1

CP237 = test: as above; details: P. falciparum in erythrocytes, SYBR Green DNA, 72 h; series mostly up to 28.7 µM
In short: as §1

CP238 = test: as above; details: P. falciparum in erythrocytes, SYBR Green DNA, 72 h; series mostly up to 28.7 µM
In short: as §1

CP247 = test: as above; details: P. falciparum in erythrocytes, SYBR Green DNA, 72 h; series mostly up to 28.7 µM
In short: as §1

CP250 = test: as above; details: P. falciparum in erythrocytes, SYBR Green DNA, 72 h; series mostly up to 28.7 µM
In short: as §1

CP252 = test: as above; details: P. falciparum in erythrocytes, SYBR Green DNA, 72 h; series mostly up to 28.7 µM
In short: as §1

CCOC(=O)c1cncn1[C@@H](C)c1ccccc1
inactive: activity change, negative = inhibition [1] 9.06% | activity change, negative = inhibition [2] -21.8% | outcome [3] | Potency [4] > 20.6 µM | Potency [5] > 20.6 µM | outcome [6] | outcome [7] | Potency [8] | outcome [9] | Potency [10] | Potency [11] | Potency [12] | Potency [13] | Potency [14] | activity, negative = inhibition ([15]; parasite line A) -15.7% | activity, negative = inhibition ([15]; parasite line B) -15.4% | Potency (3D7) | Potency (AA1029) | Potency (AS120) | Potency (ATS189) | Potency (ATS95) | Potency (C2A) | Potency (CP185) | Potency (CP191) | Potency (CP192) | Potency (CP194) | Potency (CP201) | Potency (CP203) | Potency (CP211) | Potency (CP215) | Potency (CP217) | Potency (CP237) | Potency (CP238) | Potency (CP247) | Potency (CP250) | Potency (CP252)
